Several values for one entry are separate records, joined by “and”; a condition that tells them apart may be missing. Equal values may be shown once.
How the values were obtained:
Type in all cases: functional
[1] = target: Solute carrier family 2, facilitated glucose transporter member 1 (Homo sapiens) (UniProt P11166); assay: ST_JUDE_LEISH: Cytotoxicity at 2uM final concentration against transgenic Leishmania Mexicana promastigotes LmGLUT1 that are glucose transport deficient and complemented with the human glucose transporter GLUT1. Activity is measured by DNA content using SYBR green in vitro
[2] = target: Hexose transporter 1 (Plasmodium falciparum) (UniProt O97467); assay: ST_JUDE_LEISH: Cytotoxicity at 2uM final concentration against transgenic Leishmania Mexicana promastigotes LmPfHT that are glucose transport deficient and complemented with the Plasmodium falciparum hexose transporter. Activity is measured by DNA content using SYBR green in vitro
[3] = target: Glucose transporter (Leishmania mexicana) (UniProt O61059); assay: ST_JUDE_LEISH: Cytotoxicity at 2uM final concentration against transgenic Leishmania Mexicana promastigotes LmGT2 that are glucose transport deficient and complemented with the L. Mexicana glucose transporter 2. Activity is measured by DNA content using SYBR green in vitro

Sequence of Solute carrier family 2, facilitated glucose transporter member 1 (Homo sapiens) (P11166 whole entry): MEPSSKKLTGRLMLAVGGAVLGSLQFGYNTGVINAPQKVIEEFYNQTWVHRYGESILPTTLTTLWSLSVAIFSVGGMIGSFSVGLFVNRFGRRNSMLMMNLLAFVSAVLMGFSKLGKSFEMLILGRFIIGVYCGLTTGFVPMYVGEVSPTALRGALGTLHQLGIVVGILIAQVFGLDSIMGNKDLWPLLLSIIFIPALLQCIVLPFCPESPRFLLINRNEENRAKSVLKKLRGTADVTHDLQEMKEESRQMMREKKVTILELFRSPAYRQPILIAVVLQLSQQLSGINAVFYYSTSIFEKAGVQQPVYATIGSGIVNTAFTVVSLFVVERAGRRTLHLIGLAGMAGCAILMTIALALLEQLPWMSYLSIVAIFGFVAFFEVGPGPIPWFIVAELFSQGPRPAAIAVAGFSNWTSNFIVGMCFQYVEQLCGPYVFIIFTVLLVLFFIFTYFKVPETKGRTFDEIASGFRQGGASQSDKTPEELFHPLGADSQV

Structure (SMILES) | inhibition [1] | inhibition [2] | inhibition [3]
Oc1ccc(CCNc2nc(NCc3ccccc3Oc3ccc(C(F)(F)F)cc3)nc(N3CCNCC3)n2)cc1 | -0.98% | -1.74% | -2.4%
O=C(Nc1cccc(F)c1)N[C@H]1CCN(CCCCCNC(=O)C2CC2c2ccc(Cl)c(Cl)c2)C1 (stereo not given in full) | 4.75% | 3.61% | 0.83%
Oc1ccc2ccccc2c1C=NNc1nc(=Nc2ccccc2)nc(N2CCOCC2)[nH]1 | 4.21% | 3.72% | 0.2%
CC(C)N1CCC(N(Cc2ccc(-c3ccc(C(F)(F)F)cc3)cc2)C(=O)Cn2c(SCc3cccc(F)c3F)cc(=O)c3c2CCC3)CC1 | 4.88% | -0.24% | -3.84%
CCOC(=O)c1ccc(OCCCCCCOc2ccc(Br)cc2)cc1 | 1.32% | 4.52% | -0.5%
COc1cc(NC(=O)c2ccc(-c3ccccc3)cc2)ccc1OCCCN1CCC(c2ccccc2)CC1 | 0.2% | 2.26% | 2.91%
COc1cccc(Cc2c(C)nc3nc(N)nc(N)c3c2C)c1 | -0.08% | 1.04% | -0.24%
c1ccc(CN2CCC(NCc3cccc(-c4cncc5ccccc45)c3)CC2)cc1 | 9.44% | 7.7% | 8.64%
CN(C(=O)Nc1ccc(F)cc1)C1CCN(CCCCCNC(=O)/C=C/c2ccc(Cl)c(Cl)c2)CC1 | 1% | 1.65% | 2.01%
Cc1[nH]c(C)c(-c2ccc(OCCCCSc3ccncc3)cc2)c(=O)c1Br | 8.71% | 6.45% | 8.94%
CNCc1cccc2nc(-c3ccc(Cc4cc(Cl)ccc4OCC(C)C)o3)[nH]c12 | 4.31% | 2.61% | 3.52%
Cc1cc(N2CCCC2)nc(Nc2ccc(NC(=O)C(C)(C)C)cc2)n1 | 0.4% | 2.7% | -0.65%
Nc1c(Cl)cc(C(O)CNCCCCCOCCCc2ccc3ncccc3c2)cc1Cl (stereo not given) | 5.88% | 5.02% | 4.94%
CCN(CCCN1CCCCC1)c1cc(C)nc(Nc2ccc(C)cc2Cl)n1 | 9.81% | 7.68% | 7.34%
CCOc1ccc2c(=NN=Cc3cc(OC)c(OC)cc3OC)cc(C)[nH]c2c1 | 3.1% | 2.65% | -1.87%
CCCCCCNC(=O)C1Cc2c([nH]c3ccc(Br)cc23)C2(CCN(CCc3ccccc3)CC2)N1 (stereo not given) | 13.8% | 10.8% | 9.91%
CCNc1cc(C(=O)N[C@@H](Cc2ccccc2)[C@H](O)CNC(C)(C)CSCC(C)C)cc(N2CCCC2=O)c1 | 1.84% | 2.11% | -1.53%
COc1ccc(C(=O)NCc2ccccc2-c2ccc(C(C)(C)C)cc2)cc1O | 3.25% | 5.39% | 1.49%
CC1CN(c2ccc3[nH]cc(Sc4ccc(-c5cccs5)cc4)c3c2)CC(C)N1 (stereo not given) | -0.79% | -1.78% | -1.36%
CC1(C)C(N(O)C(=O)Nc2ccc(Cl)c(Cl)c2)N(c2ccc(Cl)c(Cl)c2)C(=O)N1CCc1ccccc1 (stereo not given) | -0.14% | 0.2% | 0%
CCCCN(Cc1cc(Cl)c(OC)c(OC)c1)c1ccc(C(O)(C(F)(F)F)C(F)(F)F)cc1 | 1.29% | 4.14% | -0.33%
CC[C@H]1CN2CCc3cc(OC)c(OC)cc3[C@@H]2C[C@@H]1CC1=NCCc2c1[nH]c1ccc(OCc3ccccc3)cc21 | 0.63% | 0.59% | 2.89%
CCCCCCCCN1CCCN(C(=O)c2cccc(NC(=O)Nc3ccc4ccccc4c3)c2)CC1 | 0.2% | -0.59% | -0.77%
CO/C(=C\C=C\c1cc2cc(Cl)c(Cl)cc2[nH]1)C(=O)NCCCN1CC(C)N(C)CC1C (stereo not given) | 7.33% | 5.89% | 6.63%

Structure (SMILES) | inhibition [1] | inhibition [2] | inhibition [3]
Cc1cccc(C)c1C1CCN(C2CCC(NC(=O)/C=C/c3ccccc3)CC2)CC1 (stereo not given) | 5.77% | 5.67% | 5.46%
Nc1c2ccccc2nc2ccc(Cl)cc12 | 14.6% | 16.4% | 9.04%
CN(C)CCNc1cc(-c2cccnc2)nc(-c2ccncc2)n1 | -1.31% | -1.16% | -1.09%
Nc1nc(N)c2c(ccc3nn(C4CCCC4)cc32)n1 | 10.1% | 9.8% | 5.28%
CCCN1CCC=C(c2cccc(Nc3nccc(Nc4cc(OC)ccc4C)n3)c2)C1 | 11.2% | 11.9% | 10%
O=C(/C=C/c1ccc([N+](=O)[O-])cc1)N1CCC(NS(=O)(=O)c2cccc(C(F)(F)F)c2)CC1 | 3.4% | 3% | 0.97%
COc1ccccc1NS(=O)(=O)c1cc(C(=O)Nc2ccc(N3CCOCC3)c(S(=O)(=O)Nc3ccccc3Cl)c2)ccc1Cl | 3.2% | 2.83% | 0.88%
COc1ccc(CNC(=O)NC2CCN(c3ccnc(Nc4cc(OC)c(OC)c(OC)c4)n3)C2)cc1 (stereo not given) | 1.55% | 5.45% | -1.15%
O[C@@H](c1cc(C(F)(F)F)nc2c(C(F)(F)F)cccc12)[C@H]1CCCCN1 | 13.6% and 1.21% | 8.31% and 0.88% | 7.19% and 1.05%
COc1ccc(-c2ccc(NC(=O)c3cccc(Cl)c3)cc2)cc1CNC(C)C | 4.75% | 5.52% | 1.96%
Cc1cc(OCCCN2CCCC2)ccc1NC(=O)COc1ccc(Cl)cc1C(=O)c1cc(C#N)cc(C(F)(F)F)c1 | 73% | 11.6% | 10.3%
CCCCCCCC1CC(CC(=O)Nc2ccnc3ccc(OC)cc23)CN1C(=O)OC(C)(C)C (stereo not given) | 9.12% | 11.2% | 3.12%
CC(C)Cn1ccc2c3c(N)nc(N)nc3ccc21 | 27.1% | 47.5% | 17%
Cc1cc(C2CCN(CCCCNC(=O)c3ccc(NC(=O)c4ccc(Cl)cc4)cc3)CC2)c(C)cc1OCc1cccnc1 | 0.04% | -0.98% | -0.82%
CCn1c(C2CCN(CCC3CCN(C(=O)/C=C/c4ccc(Cl)c(Cl)c4)CC3)CC2)nc2ccccc21 | 3.31% | 1.31% | 0.66%
CC(C)C1c2ccc(O)cc2CC2C(=O)N(C3CCCCC3)C(=O)N21 (stereo not given) | -1.04% | -1% | -0.94%
O=C(NCCCCN1CCC(c2ccc3c(c2OC(=O)c2ccc(NC(=O)c4ccc(Cl)cc4)cc2)CCCC3)CC1)c1ccc(NC(=O)c2ccc(Cl)cc2)cc1 | 3.25% | 0.15% | 3.18%
c1ccc(CNc2cc(-c3ccccn3)nc(-c3ccccn3)n2)cc1 | 24.5% | 4.72% | 8.35%
CCCCCNC(=N)c1ccc(OCCCCCOc2ccc(C(=N)NCCCCC)cc2)cc1 | 19.6% | 25.9% | 5.15%
c1cc(CN2CCN(c3ccncc3)CC2)cc(-c2ccc(-c3nc4ccccc4[nH]3)cc2)c1 | 8.29% | 5.17% | 2.65%
Oc1ccc(CCNc2nc(NCCCOc3ccccc3-c3cccnc3)nc(N3CCNCC3)n2)cc1 | 5.04% | 7.86% | 5.99%
CCn1cc2c3c(cc(C(=O)N[C@@H](Cc4ccccc4)[C@H](O)CNC4CCOCC4)cc31)N(C)S(=O)(=O)CC2 | 0.41% | 0.29% | 4.85%
Cc1ccccc1Cn1c(CN2CCC(C(=O)NC3CC3)CC2)cc2ccccc21 | 2.57% | 1.99% | 5.38%
COCCOc1ccc(Nc2nccc(-c3c(-c4cccc(NC(=O)c5c(F)cccc5F)c4)nn4ccccc34)n2)cc1F | 7.82% | 10.9% | 1.25%

Structure (SMILES) | inhibition [1] | inhibition [2] | inhibition [3]
CCCN(CCC)C(C)CCC(C)Nc1c2ccc(Cl)cc2nc2ccc(OC)cc12 (stereo not given) | 1.91% | 2.78% | 2.82%
CC(C)CC(=O)N1CCNC[C@@H]1C(=O)NC1CC1 | 1.66% | 1.41% | -0.37%
CC(=O)Nc1ccc(S(=O)(=O)N2CCN(c3nc(NC4CCCC4)c4ccccc4n3)CC2)cc1 | 0.69% | 3.35% | 2.94%
O=C(C=Cc1ccc(Cl)c(Cl)c1)NCCCCCN1CCC(CCNC(=O)c2sc3ccccc3c2Cl)CC1 | 11.5% | 9.43% | 8.75%
CC(CN(C)C)C(=O)Nc1cccc(-c2ccc(-c3nc4cc(F)ccc4[nH]3)cc2)c1 (stereo not given) | -1.76% | -3.5% | -0.1%
Cc1cc(N[C@@H](CC(C)C)C(=O)NCCc2ccccc2)nc(NCCc2ccc(F)cc2)n1 | -0.03% | 0.66% | -1.31%
Cc1sc(NC(=O)Cc2cccc(C(F)(F)F)c2)nc1-c1cccc(Cl)c1 | 9.6% | 8.91% | 8.34%
CC1(C)NC(N)=NC(=N)N1OCCCOc1c(Cl)cc(Cl)cc1Cl | -1.14% | 0.14% | -2.41%
Fc1cc(Cl)ccc1Nc1ccnc2cc(-c3ccc(CN4CCNCC4)o3)ccc12 | 1.02% | 1.16% | 1.34%
Cc1ccccc1C1CCN(c2ncc(C(=O)NC3CC3)cc2Cl)CC1 | -1.43% | 5.9% | 2.12%
Cc1cccc2c1NC(=O)/C2=N/NC(=S)N(C)C | 1.53% | 4.53% | 2.09%
Cc1cnc(NCC2CCCCC2)nc1N[C@@H](CO)C(=O)Nc1ccccc1 | 1.68% | 2.03% | -0.71%
Oc1cc(-c2cccc(C(F)(F)F)c2)nc(Nc2ccc(Cl)c(Cl)c2)n1 | 0.75% | 0.89% | 0.9%
c1cncc(CN2CCCN(c3ccc4c(c3)CCN(Cc3ccc(-c5ncc[nH]5)cc3)CC4)CC2)c1 | 1.93% | 2.7% | 2.25%
CN1CCC(OC(=O)c2cc3cc(-c4ccccc4)ccc3n2S(=O)(=O)c2ccccc2)CC1 | 1.64% | 0.71% | 3.61%
Cc1cccc2nc(-c3ccc(-c4ccc(CNCc5cccc(N)c5)cc4)cc3)[nH]c12 | 24.1% | 30.9% | 14.9%
Cc1cccc2nc(-c3ccc(-c4cccc(NC(=O)c5cncn5C)c4)s3)[nH]c12 | 0.66% | 2.43% | -2.47%
Cc1cccc2nc(-c3ccc(-c4cccc(C(=O)N5CCCCC5C(C)O)c4)s3)[nH]c12 (stereo not given) | 1.3% | 2.52% | 3.46%
O=C(Nc1ccc(C(=O)OCC2CCCN3CCCCC23)cc1)c1ccc(Cl)c(Cl)c1 (stereo not given) | 0.06% | -0.05% | 0.18%
CSc1ccc(CN2CCC(NC(=O)c3ccc(-c4ccc(N(C)C)cc4)s3)CC2)cc1 | 1.5% | 0.28% | 2.99%
Cc1cc(CNCCCCCCCNCc2cccc([N+](=O)[O-])c2)ccc1O | 2.48% | 1.23% | -1.43%
COc1ccc2[nH]cc(C3CCN(CCCCNC(=O)c4ccc(NC(=O)c5ccc(Cl)cc5)cc4)CC3)c2c1 | 4.59% | 4.04% | 5.72%
